Screen size: about 5,500 compounds; about 2,000 (36%) were called active. Not shown: some 18% with an inconclusive outcome. No stated cut-off is given here; in the data, active means normalized growth mostly below about 0.91 (no sharp cut-off); inconclusive means no clear call, values can overlap the other calls; inactive means mostly above about 0.92. The list shows a part of the results.
Assay: chemical genetic growth profiling, strain panel (AID 1159580);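 further: tested at 20 µM; growth read once vehicle control cultures reached saturation at 30 °C; 1 = growth at the plate median or of vehicle wells; lower values mean less growth of the strain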
Details: S. cerevisiae deletion strains, growth OD

Measured: normalized growth

CNS(=O)(=O)Cc1ccc2[nH]cc(CCN(C)C)c2c1
inactive: locus YAL021C, strain ccr4, hits give low values 0.999 | locus YAL026C, strain drs2, hits give low values 1.02 | locus YAL030W, strain snc1, hits give low values 1.02 | locus YBL061C, strain skt5, hits give low values 1.03 | locus YBR009C, strain hhf1, hits give low values 1.03 | locus YBR023C, strain chs3, hits give low values 1.03 | locus YBR171W, strain sec66, hits give low values 1.04 | locus YBR231C, strain swc5, hits give low values 1.03 | locus YBR279W, strain paf1, hits give low values 1.02 | locus YCL011C, strain gbp2, hits give low values 1.02 | locus YCL016C, strain dcc1, hits give low values 1.02 | locus YCL069W, strain vba3, hits give low values 1.03 | locus YCR088W, strain abp1, hits give low values 1.03 | locus YDL005C, strain med2, hits give low values 1.04 | locus YDL040C, strain nat1, hits give low values 1.02 | locus YDR001C, strain nth1, hits give low values 1.04 | locus YDR069C, strain doa4, hits give low values 1.02 | locus YDR137W, strain rgp1, hits give low values 1.04 | locus YDR159W, strain sac3, hits give low values 1.03 | locus YDR195W, strain ref2 1 | locus YDR297W, strain sur2, hits give low values 1.02 | locus YDR334W, strain swr1, hits give low values 1.02 | locus YDR335W, strain msn5, hits give low values 1.02 | locus YDR392W, strain spt3, hits give low values 1.01 | locus YEL003W, strain gim4, hits give low values 1.02 | locus YEL037C, strain rad23, hits give low values 1.03 | locus YEL061C, strain CIN8 (second series), hits give low values 1.03 | locus YER015W, strain faa2, hits give low values 1.02 | locus YER016W, strain bim1, hits give low values 1.02 | locus YER111C, strain swi4, hits give low values 1.02 | locus YER155C, strain BEM2 (second series), hits give low values 1 | locus YFR010W, strain ubp6, hits give low values 1.03 | locus YGL167C, strain pmr1, hits give low values 1.03 | locus YGL173C, strain kem1, hits give low values 1.05 | locus YGL227W, strain vid30, hits give low values 1.03 | locus YGL240W, strain doc1, hits give low values 1.02 | locus YGL253W, strain hxk2, hits give low values 1.02 | locus YHR013C, strain ard1, hits give low values 1.07 | locus YHR027C, strain rpn1, hits give low values 1.04 | locus YHR030C, strain SLT2, hits give low values 1.07 | locus YHR079C, strain IRE1, hits give low values 1.05 | locus YHR142W, strain chs7, hits give low values 1.04 | locus YJL092W, strain hpr5, hits give low values 1.03 | locus YJL095W, strain BCK1 (second series), hits give low values 1.02 | locus YJL095W, strain BCK1, hits give low values 1.01 | locus YJL115W, strain asf1, hits give low values 1.03 | locus YJL129C, strain trk1, hits give low values 1.07 | locus YJL154C, strain vps35, hits give low values 1.03 | locus YJL164C, strain tpk1, hits give low values 1.02 | locus YJL166W, strain qcr8, hits give low values 1.02 | locus YJL187C, strain SWE1, hits give low values 1.03 | locus YJR066W, strain TOR1, hits give low values 0.977 | locus YKL160W, strain elf1, hits give low values 1.02 | locus YKR026C, strain gcn3, hits give low values 1.03 | locus YKR091W, strain srl3, hits give low values 1.01 | locus YLL001W, strain dnm1, hits give low values 1.02 | locus YLL026W, hits give low values 1.01 | locus YLL041C, strain sdh2, hits give low values 1.02 | locus YLR027C, strain aat2, hits give low values 1.01 | locus YLR113W, strain HOG1, hits give low values 0.935 | locus YLR221C, strain rsa3, hits give low values 1.02 | locus YLR258W, strain gsy2, hits give low values 1.03 | locus YLR262C, strain YPT6 (second series), hits give low values 1.04 | locus YLR320W, strain mms22, hits give low values 1.04 | locus YLR342W, strain FKS1, hits give low values 1.02 | locus YLR357W, strain rsc2, hits give low values 1.02 | locus YLR370C, strain arc18, hits give low values 1.01 | locus YLR384C, strain iki3, hits give low values 1.03 | locus YML120C, strain ndi1, hits give low values 1.02 | locus YMR058W, strain fet3, hits give low values 1.04 | locus YMR125W, strain sto1, hits give low values 1.02 | locus YMR129W, hits give low values 1.01 | locus YMR205C, strain PFK2, hits give low values 1.05 | locus YMR231W, strain pep5, hits give low values 1.03 | locus YNL071W, strain lat1, hits give low values 1.03 | locus YNL183C, strain NPR1, hits give low values 0.97 | locus YNL209W, strain ssb2, hits give low values 1.02 | locus YNL248C, strain rpa49, hits give low values 1.06 | locus YNL322C, strain KRE1 (second series), hits give low values 1.02 | locus YNR049C, strain mso1, hits give low values 1.02 | locus YOR001W, strain rrp6, hits give low values 1.03 | locus YOR070C, strain gyp1, hits give low values 1.03 | locus YOR080W, strain dia2, hits give low values 1.03 | locus YOR083W, strain WHI5, hits give low values 1.01 | locus YOR106W, strain vam3, hits give low values 1.05 | locus YOR231W, strain MKK1, hits give low values 1.03 | locus YOR265W, strain rbl2, hits give low values 1.01 | locus YOR270C, strain vph1, hits give low values 1.1 | locus YOR290C, strain snf2, hits give low values 1.02 | locus YPL051W, strain arl3, hits give low values 1.02 | locus YPL078C, strain atp4, hits give low values 1.02 | locus YPL106C, strain sse1, hits give low values 1.03 | locus YPL240C, strain hsp82, hits give low values 1.02 | locus YPL256C, strain CLN2, hits give low values 1.06
